Assay outcomes from PubChem BioAssay.
Peg3 promoter – inhibitors of Peg3 promoter. HeLa PEG-Prom luciferase reporter, luminescence, overnight. inhibition, % at 20 µM. hit rate 1.7% among 360,000. AID 588405;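 active means inhibition of at least 50% at 20 µM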
EBV LMP1 NFkB – reduces LMP1-driven NF-kappaB luciferase signal; LMP1-induced NF-kappaB luciferase reporter cells, luminescence; inhibition, % at 12.5 µM; hit rate 0.69% among 350,000; in the data active means inhibition above about 41%; inconclusive means no clear call, values can overlap the other calls
TRPM1 prom inh – inhibitors of MITF-driven TRPM1 promoter in melanoma cells. SK-MEL-5 TRPM1 promoter luciferase, 24 h. inhibition, % at 12.5 µM. hit rate 0.83% among 330,000;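 active means mean inhibition across replicates of 60% or more, whatever share of single replicates reaches that level; inconclusive means some that reach 60%, reason not given; inactive means mean inhibition across replicates below 60%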
Shn3 inh set2 – Schnurri-3 reporter inhibition in Clone20 osteoblasts; Clone20 osteoblast Shn3 3'UTR firefly luciferase, 24 h; inhibition, % at 12.5 µM; hit rate 0.52% among 360,000;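 active means mean inhibition of at least 75% with every replicate also reaching 75%; inconclusive means mean inhibition at least 75% but some replicate below; inactive means mean inhibition below 75%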
TWEAK Fn14 block – inhibitors of TWEAK-Fn14 interaction signaling | hit rate 2% among 360,000 | inhibition, % at 10 µM | TWEAK-stimulated Fn14 reporter cells, luciferase luminescence, 8 h | AID 1159606; in the data active means inhibition above about 50%
TROY NFkB inh – blocks TROY-dependent signaling in reporter cells | inhibition, % at 10 µM | Q293 LMP1-TROYcd NF-kB luciferase reporter, 4 h | hit rate 0.98% among 360,000;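 active means compounds whose plate-normalised and pattern-corrected inhibition of the luciferase reporter signal at the single screening dose is 50% or more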
Each line names hits and unclear results; the compound was inactive in the other large screens. This is a sample that favours compounds with a hit; in the whole collection about 4.1% have one here.

COc1ccc(C)c2sc(NC(=O)CCS(=O)(=O)c3ccccc3)nc12	Peg3 promoter 77.8
CCOc1ccc(N(CC(=O)N2CCc3ccccc32)S(=O)(=O)c2c(C)noc2C)cc1	EBV LMP1 NFkB 47
O=C(/C=C/c1ccccc1)Nc1nc(-c2ccncc2)cs1	TROY NFkB inh 53
CCC(C)Sc1ccc(-c2nc3cc(C)ccn3c2NC2CCCCC2)cc1 (centres undefined)	none
O=C(N/N=C/c1cc([N+](=O)[O-])cc([N+](=O)[O-])c1O)/C(=C\c1cccs1)NC(=O)c1ccccc1	none
N#C/C(=C/c1ccc(N2CCCCC2)o1)c1cccc(F)c1	none
Cc1ccc(-c2ccc(CN3C(C(C)C)C(=O)N(Cc4cn(Cc5ccco5)nn4)CCS3(=O)=O)cc2)cc1 (centres undefined)	Peg3 promoter 56 (no result: TRPM1 prom inh)
COc1ccccc1C(CCN(Cc1ccccc1)C(C)=O)c1ccco1 (centres undefined)	none
CCOc1cc(CNCCCN2CCOCC2)cc(Cl)c1OCC(=O)NC(C)(C)C	none
Cn1nnnc1SCc1csc(Nc2ccccc2)n1	none
CCN1CCN(C2=C(NS(=O)(=O)c3ccc(Br)cc3)C(=O)c3ccccc3C2=O)CC1	TRPM1 prom inh 90
COc1cc(OC)cc(C2=Cc3ccccc3C(CC(C)=O)N2c2ccc(C#CC3(N)CCCCC3)cc2)c1 (centres undefined)	none (no result: Peg3 promoter, EBV LMP1 NFkB, TRPM1 prom inh, Shn3 inh set2)
O=c1[nH]c(=O)c2cc([N+](=O)[O-])cc([N+](=O)[O-])c2[nH]1	TROY NFkB inh 67.8
O=C(NC12CC3CC(CC(C3)C1)C2)c1ccc(Br)o1	none
CN1C(=O)C(C(=O)NC(C)(C)C)C2c3ccccc3OC13CCCCC23 (centres undefined)	none
c1ccc(-n2nnnc2Sc2ncnc3sc4c(c23)CCCC4)cc1	Peg3 promoter 68, TRPM1 prom inh 63, Shn3 inh set2 inconclusive, TWEAK Fn14 block 100, TROY NFkB inh 73
O=C(c1cc(-c2ccccc2Cl)nc2ccc(Br)cc12)N1CCN(c2ccccn2)CC1	Peg3 promoter 92, TWEAK Fn14 block 58, TROY NFkB inh 69
COc1ccc(C(=O)c2ccccc2)c2c(O)ccc(C(=O)c3ccccc3)c12	TWEAK Fn14 block 57
COCCn1c(SCC(=O)NNC(=O)c2ccccc2)nc2ccccc2c1=O	TROY NFkB inh 80
CCOC(=O)C1CCN(C(=O)c2ccc3c(c2)NC(=O)/C(=C\c2cccc(C)c2)S3)CC1	none
O=C(Nc1nc2c(s1)CCCC2)C1COc2ccccc2O1 (centres undefined)	TWEAK Fn14 block 82.0, TROY NFkB inh 71.1
CNc1ccc2ncc(-c3ccc(OC)c(OC)c3)n2n1	TWEAK Fn14 block 83.5, TROY NFkB inh 56.7 (no result: EBV LMP1 NFkB, TRPM1 prom inh)
CCC(=O)C1CCCN(C(=O)c2ccc3nc(-c4cccc(OC)c4)oc3c2)C1 (centres undefined)	TROY NFkB inh 53.4
COc1ccc(OC)c(N=Nc2c(O)c3ccccc3[nH]c2=O)c1	Peg3 promoter 70
Cc1ccc(CN(C(=O)COc2ccc(Br)cc2)C2CCS(=O)(=O)C2)o1 (centres undefined)	none
CCn1cc(CN2CCCC(C(=O)Nc3ccc(-c4cscn4)cc3)C2)c(C)n1 (centres undefined)	none
CC(=O)Nc1ccc(N(CC(O)Cn2c3ccccc3c3ccccc32)S(=O)(=O)c2ccc(C)cc2)cc1 (centres undefined)	Peg3 promoter 61
Cc1ccc(NC(=O)Cc2c(C(=O)O)n(C)c3ccccc23)cc1F	none
Cn1nc([N+](=O)[O-])nc1Sc1nnc(-c2ccccc2)o1	TWEAK Fn14 block 68.6
COc1ccc(S(=O)(=O)N(C)C)cc1NC(=O)c1ccc2c(c1)NC(=O)C(C)S2 (centres undefined)	none
CC(C)C[C@@H](CN1CCCC1CN1C(=S)NC[C@@H]1Cc1ccc(O)cc1)N1C[C@H](Cc2ccc(O)cc2)N(CC2CCCCC2)C1=S (some centres undefined)	Peg3 promoter 92.7, TWEAK Fn14 block 55.9
COc1ccc(NC(=O)CSc2nnc(-c3cccs3)n2-c2ccccc2)cc1	TWEAK Fn14 block 54
CCC1CCCCN1S(=O)(=O)c1ccc(NC(=O)c2ccncc2)cc1 (centres undefined)	Shn3 inh set2 88
COc1cccc(/C=N/Nc2ccc([N+](=O)[O-])cn2)c1O	Peg3 promoter 59, EBV LMP1 NFkB 52, TWEAK Fn14 block 89, TROY NFkB inh 56
O=C(/C=C/c1ccc(Cl)c([N+](=O)[O-])c1)Nc1cccc(NC(=O)c2ccco2)c1	Peg3 promoter 114, TWEAK Fn14 block 55
O=C(CCNC(=O)c1ccccc1Cl)Nc1nc(-c2ccc3ccccc3c2)cs1	TWEAK Fn14 block 53
CCC1CCCCN1S(=O)(=O)c1ccc(C(=O)Nc2nnc(-c3ccccc3Cl)o2)cc1 (centres undefined)	none
